# Measured values published in PubChem BioAssay AID488969 (Vanderbilt High Throughput Screening Facility, 2010).
# Over roughly 110,000 compounds, “z-score” has its median near -0.1; the highest 2% begin near 2. The sample as a whole holds a higher share of the highest values than the screen did. Activity calls are given as the source filed them.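 How the source made its calls: active means z-score in the third read window above 3 or below -3; inactive means the rest.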
# Molecular target: Metabotropic glutamate receptor 8 (Rattus norvegicus) (UniProt P70579)
# Sequence (P70579 whole entry, looked up): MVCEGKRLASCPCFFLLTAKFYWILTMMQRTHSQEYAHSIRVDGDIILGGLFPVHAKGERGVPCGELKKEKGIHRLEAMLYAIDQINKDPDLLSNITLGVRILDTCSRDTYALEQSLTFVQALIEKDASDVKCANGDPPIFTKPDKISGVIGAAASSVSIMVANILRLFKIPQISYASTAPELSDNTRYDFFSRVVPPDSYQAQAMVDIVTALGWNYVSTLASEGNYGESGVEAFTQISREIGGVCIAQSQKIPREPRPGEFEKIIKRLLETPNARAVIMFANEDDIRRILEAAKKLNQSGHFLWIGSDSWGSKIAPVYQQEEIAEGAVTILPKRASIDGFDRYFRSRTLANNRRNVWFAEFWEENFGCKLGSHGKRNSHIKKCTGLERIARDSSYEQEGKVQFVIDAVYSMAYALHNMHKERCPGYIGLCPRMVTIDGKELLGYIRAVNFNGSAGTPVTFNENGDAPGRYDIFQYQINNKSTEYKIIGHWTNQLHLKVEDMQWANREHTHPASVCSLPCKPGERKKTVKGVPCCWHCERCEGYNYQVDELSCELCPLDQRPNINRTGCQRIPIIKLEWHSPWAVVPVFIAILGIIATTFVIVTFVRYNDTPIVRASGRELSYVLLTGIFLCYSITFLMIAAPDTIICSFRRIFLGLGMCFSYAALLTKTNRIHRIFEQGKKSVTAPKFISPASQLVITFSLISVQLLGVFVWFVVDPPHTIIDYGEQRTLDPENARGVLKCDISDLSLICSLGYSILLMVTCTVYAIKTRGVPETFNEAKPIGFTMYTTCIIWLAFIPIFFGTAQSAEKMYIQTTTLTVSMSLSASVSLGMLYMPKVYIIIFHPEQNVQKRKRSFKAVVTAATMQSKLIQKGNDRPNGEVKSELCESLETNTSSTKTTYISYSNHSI
# Test: mGluR8 Gi/Go-coupled signaling modulation – cell-based, rat, thallium flux, HTS, primary screen (AID 488969)
# Conditions: HEK293 rat mGluR8, GIRK (G protein-gated inwardly rectifying potassium channel) thallium flux, FluoZin2; at 10 µM; stronger effect = higher value; submaximal glutamate (EC20) added with thallium
row,Compound,z-score
1,C/C(=N\NC(=O)OC(C)(C)C)c1cccc([N+](=O)[O-])c1,-0.272
2,Cn1c(CNc2ccc(Cl)cc2)nnc1SCCN1CCCCC1,0.273
3,N=c1c(C(=O)NCc2ccco2)cc2c(=O)n3ccccc3nc2n1Cc1ccccc1,1.15
4,COc1ccccc1N1CCN(Cc2ccc(O)c3ncccc23)CC1,-0.0396
5,COc1ccc(OCC(=O)Nc2cccc(OC)c2)cc1,-0.532
6,CCCNC(=O)CCC(=O)Nc1ncc(-c2ccc(C)cc2)n1C,-0.382
7,CC1(C)CN2C(=S)N(c3ccccc3)C(c3ccccc3)N2C1 (stereo not drawn),-0.619
8,Cc1nc(NNC(=O)c2ccc(Cl)cc2Cl)cc(-c2ccccc2)n1,0.141
9,O=C(Cc1csc(N2CCOCC2)n1)N/N=C/c1ccc(Cl)cc1Cl,-0.885
10,CC(C)CNC(=S)NNC(=O)c1csc2c1CCCC2,-0.116
11,CCc1ccc(/C=C/C(=O)C2C(=O)c3ccccc3C2=O)cc1,3.92 (active)
12,CC(=O)c1cccc(NC(=S)NC(=O)c2cccc(C)c2)c1,7.49 (active)
13,Cn1nnc(NC(=O)CSc2nnnn2-c2ccc(F)cc2)n1,0.0243
14,Cc1[nH]n2c(=O)cc(-c3ccc([N+](=O)[O-])cc3)nc2c1-c1ccccc1,-1.93
15,N=c1c2c(-c3ccccc3)c(-c3ccccc3)n(Cc3ccco3)c2ncn1Cc1ccccc1,0.528
16,COc1ccc(NC(=O)C(=O)NNC(=O)c2cccs2)c(OC)c1,5.95 (active)
17,Cc1oc(-c2cccc(Cl)c2)nc1CN1CCC(C(=O)NCC2CCCO2)CC1 (stereo not drawn),-0.375
18,CC(C)OC(=O)C1C2C=CC3(CN(Cc4cccs4)C(=O)C13)O2 (stereo not drawn),0.0334
19,O=C(c1ccc(Cl)c(S(=O)(=O)N2CCc3ccccc3C2)c1)N1CCN(c2ccccc2)CC1,-0.0565
20,Cc1ccc(/C=N/NC(=S)N2CCOCC2)cc1,4.72 (active)
21,O=C(Nc1ccc2ccccc2c1)C(c1ccccc1)C1CCCC1 (stereo not drawn),0.0599
22,CC(C)Oc1cccc(C(=O)NC(=S)Nc2ccc3c4c(cccc24)CC3)c1,1.24
23,CCCCn1c(SCC(=O)Nc2cc(C)on2)nc2ccccc2c1=O,-1.45
24,Cc1cc(=O)[nH]c(SCC(=O)Nc2nc(-c3ccccc3)c(-c3ccccc3)o2)n1,-1.38

row,Compound,z-score
1,COc1cc(/C=C(\C#N)c2nc(-c3cc4ccccc4oc3=O)cs2)ccc1O,-2.33
2,O=C(NC(=S)N1CCN(c2ccc(Cl)cc2[N+](=O)[O-])CC1)c1ccco1,2.99
3,CN1CCN(C(=O)c2ccc(-c3nn(C)c(=O)c4ccccc34)cc2)CC1,-0.877
4,Cc1cccc(OCC(=O)Nc2nc3ccc([N+](=O)[O-])cc3s2)c1,2.05
5,CN(C)S(=O)(=O)c1cccc(NC(=S)Nc2ccc(Cl)cc2Cl)c1,7.58 (active)
6,CC(=O)Nc1ccc(NC(=O)Cc2sc(C)nc2-c2ccc(C)cc2)cc1,-0.345
7,FC(F)Oc1ccccc1NC(=S)NCc1ccco1,0.0626
8,OC(COCC(F)(F)C(F)(F)C(F)(F)C(F)F)Cn1c2ccccc2c2ccccc21 (stereo not drawn),0.164
9,COc1ccc(-c2noc(CCC(=O)Nc3cc(Cl)c(OC)cc3OC)n2)cc1,-0.134
10,CC(=O)Nc1cc2c(cc1NC(=O)Cn1nc(-c3ccccc3F)ccc1=O)OCCO2,-0.0689
11,CCOc1ccc(NC(=O)NC23CC4CC(CC(C4)C2)C3)cc1,4.76 (active)
12,Cc1ccc(NC(=O)COC(=O)c2ccc([N+](=O)[O-])s2)c(C)c1,0.229
13,C=CCn1c(SCC)nc(O)cc1=O,-0.0583
14,CCCCCCn1c(C)nc2c(c1=O)c1nc3ccccc3nc1n2/N=C/c1ccco1,0.218
15,COC(=O)CSc1nc2ncccc2[nH]1,2.69
16,NS(=O)(=O)c1ccc(CCNC(=O)C2CCN(S(=O)(=O)c3cnc[nH]3)CC2)cc1,-0.00955
17,COc1cc(CCN2C(=O)c3cccc4cccc(c34)C2=O)c(S(=O)(=O)N2CCCCCC2)cc1OC,-0.297
18,Cn1cc([N+](=O)[O-])c(C(=O)N/N=C/c2ccccc2)n1,-0.138
19,CC(Oc1ccc(Cl)cc1)C(=O)N/N=C/c1ccsc1 (stereo not drawn),11.6 (active)
20,CCC(=O)NC(=S)Nc1ccccc1C(F)(F)F,0.0622
21,Cc1cc(C(=O)Nc2ccc(S(=O)(=O)Nc3onc(C)c3C)cc2)c(C)o1,0.0164
22,S=C1CCSc2ccc(Cl)cc2N1,9.14 (active)
23,O=C(O)CCCCCN1C(=O)/C(=C/c2ccncc2)SC1=S,-0.0629
24,COc1ccc(-c2nnn(CC(=O)N3CCN(c4ccccc4OC)CC3)n2)cc1,-0.289

row,Compound,z-score
1,CC(NS(=O)(=O)c1ccc(Cl)cc1)C(=O)NCc1ccco1 (stereo not drawn),0.0263
2,O=C(CSc1ncnc2c1oc1ccccc12)NCC1CCCO1 (stereo not drawn),-0.215
3,O=C(/C=C/c1ccc2c(c1)OCCCO2)c1ccccc1O,0.562
4,CC(=O)c1cccc(NC(=O)CSc2nnc(-c3cccnc3)o2)c1,0.059
5,COc1cc(CNc2ccccc2SC)ccc1O,1.58
6,Cc1c(NC(=O)/C(C#N)=C/c2cccs2)c(=O)n(-c2ccccc2)n1C,0.559
7,CN(C)CCn1c(=S)[nH]c2ccccc2c1=O,-0.191
8,O=C(/C=C/c1ccccc1)NC(NC(=S)Nc1cccc(Cl)c1)C(Cl)(Cl)Cl (stereo not drawn),1.36
9,Cc1cccc(OCCn2c(=S)[nH]c3ccccc32)c1,2.83
10,O=C(c1cc(-c2ccccc2)on1)N1CCN(C(=O)c2ccco2)CC1,2.21
11,CCCCn1c(SCC(=O)Nc2ccc(OC)cc2)nc2ccc(N3CCOCC3)cc2c1=O,4.35 (active)
12,CCOC(=O)CC1C(=O)NCCN1Cc1cccc(OC)c1 (stereo not drawn),-0.139
13,COc1cc(C(=O)NCc2nnc(SCC(=O)NCc3ccccc3)o2)cc(OC)c1OC,1.55
14,CCCC(=O)OCC(=O)Nc1ccc(N=Nc2ccccc2)cc1,0.427
15,O=C(Nc1nnc(-c2ccccn2)o1)c1ccc(Br)cc1,2.32
16,O=C1CN(C(=O)CSc2nc3cc(Cl)ccc3c(=O)n2Cc2ccccc2)c2ccccc2N1,7.11 (active)
17,CC12CC(c3ccccc3O1)N(C(=O)c1ccco1)C(=S)N2c1ccc(F)cc1 (stereo not drawn),-0.812
18,CCOC(=O)c1ccccc1NC(=O)Nc1ccc(OC)c(OC)c1,0.154
19,Cc1ccc(-c2cc(C(=O)Nc3cnn(C(C)C)c3)no2)cc1,0.74
20,O=c1c2c3c(sc2nc2n1CCCC2)CCCC3,-0.196
21,Cc1[nH]n(-c2ccccc2)c(=O)c1S(=O)(=O)c1ccccc1,-0.642
22,Cc1ccnc(NC(=O)CCC(=O)N(CC(=O)NC2CCCCC2)c2cccc(C)c2C)c1,-0.622
23,CCCN(CCC)c1nc2ccccc2nc1C(C#N)C(=O)OC(C)COC (stereo not drawn),-3.86 (active)
24,CCc1ccc(/C=C/C(=O)c2cc(Br)ccc(=O)c2O)cc1,2.17

row,Compound,z-score
1,Cc1noc(C)c1S(=O)(=O)N1CCC(Cc2ccccc2)CC1,2.68
2,C1=CN2CCC1C(c1ccccc1)C2 (stereo not drawn),2.05
3,CCCCn1c(SCC(=O)/C(C#N)=C(\C)N)nc2ccccc2c1=O,5.63 (active)
4,O=[N+]([O-])c1ccc(Cl)c(/C=N/N2CCN(c3ccccc3)CC2)c1,-0.188
5,O=C(Cc1ccccc1F)Nc1ccc(Cl)nc1,0.217
6,Cc1cc(-c2ccccc2)c(C#N)c(=S)[nH]1,0.152
7,COCCCn1c(=N)c(C(=O)NCc2ccc3c(c2)OCO3)cc2c(=O)n3ccccc3nc21,-0.494
8,CN(C)CCn1c(NC(=O)c2ccc(Cl)cc2)nc2ccccc21,0.381
9,Cc1ccsc1/C=N/n1c(COc2ccccc2)n[nH]c1=S,0.533
10,CNS(=O)(=O)c1cccc(C(=O)OC2CCCCC2=O)c1 (stereo not drawn),2.06
11,CCC(CC)C(=O)Nc1ccc(Nc2ccccc2)cc1,-0.165
12,Cc1cc(NC(c2ccc(Cl)cc2)c2ccc3cccnc3c2O)no1 (stereo not drawn),1.61
13,Cc1ccc(/C=C/C(=O)c2cc(Br)ccc2OC(=O)c2ccco2)cc1,-0.117
14,CCOc1ccc(-n2nnnc2SCC(=O)N2CCOCC2)cc1,-0.126
15,O=C(Nc1ccc2oc(-c3cccnc3)nc2c1)c1ccco1,-0.851
16,COc1ccc(-c2nc(-c3cccc(C)c3)[nH]c(=O)c2C#N)cc1,-0.296
17,Cc1cccc(Oc2nc(-c3ccccc3)cc(C)c2S(C)(=O)=O)c1C,0.102
18,Cc1cc(NS(=O)(=O)c2ccc(NC(=O)c3oc4ccccc4c3C)cc2)no1,0.155
19,O=S(=O)(NCc1csc(-c2cccnc2)n1)c1ccc(Cl)s1,0.124
20,O=C(COC(=O)COc1ccccc1Cc1ccccc1)Nc1cccnc1Cl,-0.941
21,Clc1cccc(Cl)c1CSc1nnc2ccccn12,0.157
22,O=C(NC1CC1)C1CCCN1S(=O)(=O)c1ccc2ccccc2c1 (stereo not drawn),-0.112
23,CC1Cc2ccccc2N1C(=O)CSc1ccccc1 (stereo not drawn),-0.501
24,CC1CC(C)(C)NC(=S)N1CC(=O)N(C)Cc1ccccc1 (stereo not drawn),-0.189

row,Compound,z-score
1,Cc1ccccc1N1CCN(C(=O)CCN2C(=O)c3ccccc3C2=O)CC1,-0.36
2,CC(=O)Nc1ccc(Sc2ncccc2C(=O)Nc2cc(Cl)cc(Cl)c2)cn1,0.0331
3,N#C/C(=C\c1ccc(Cl)cc1Cl)c1n[nH]c(Cn2cncn2)n1,-1.59
4,CC(C)(C)C(=O)NC(=S)N1CCOCC1,-0.0566
5,O=C(Nc1ncc(Cl)cn1)c1cccs1,0.0318
6,N=c1sccn1CC(=O)Nc1ccc(Cl)c(S(=O)(=O)N2CCOCC2)c1,0.131
7,Cc1cccc(NC(=S)N/N=C/c2c[nH]c3ccccc23)c1,-0.0914
8,Cc1ccc(Cn2c(SCC(=O)N3CC(=O)Nc4ccccc43)nc3ccccc3c2=O)cc1,1.31
9,CC(C)N(CCNC(=O)C1CCN(S(=O)(=O)N2CCOCC2)CC1)Cc1ccccc1,0.267
10,COc1ccc(CNC(=O)COC(=O)[C@H](Cc2c[nH]c3ccccc23)NC(=O)c2cccs2)cc1,0.0349
11,Cc1cccc(C)c1NC(=O)C(NC(=O)c1ccccn1)c1ccc([N+](=O)[O-])cc1 (stereo not drawn),2.97
12,COc1ccc(OC)c(Nc2ccc(Nc3cc(OC)ccc3OC)nn2)c1,-0.125
13,COc1ccc(/C=N/c2oc(-c3ccccc3)cc2C#N)cc1,-0.0521
14,O=C(Nc1ccc2c(c1)OCCO2)C1CCCN(S(=O)(=O)c2cccc3nsnc23)C1 (stereo not drawn),0.545
15,O=c1[nH]c(/C(Cl)=C/c2cccc(C(F)(F)F)c2)nc2cc(Cl)ccc12,-0.0389
16,COc1cccc(C(=O)CSc2nnc(-c3cc(OC)cc(OC)c3)o2)c1,0.263
17,CCCOc1c(OC)cc(Cl)cc1C1NC(=O)NC(C)=C1C(=O)NCc1ccccc1 (stereo not drawn),-0.431
18,O=C(Nc1ccc(Cl)c(Cl)c1)Nc1nnc(CC2=CCCCC2)s1,0.0021
19,CCCCCc1ccc(S(=O)(=O)NCCc2ccncc2)cc1,0.483
20,CC(Sc1ccccc1)C(=O)Nc1ccc(S(=O)(=O)N2CCOCC2)cc1 (stereo not drawn),0.0953
21,CCn1cc(S(=O)(=O)CC(=O)Nc2ccc(C)cc2)c2ccccc21,-0.393
22,CCOC(=O)N/N=C(C)/C=C/c1ccco1,0.31
